Most compounds without a hit are left out; they make up all but 2.4% or so of the library.
PfG6PD inh: PfG6PD (Plasmodium falciparum) enzyme inhibition. PfGluPho enzyme, NADPH resazurin-diaphorase fluorescence. inhibition, % at 20 µM. 0.78% of 350,000 active. AID 504690;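 active means inhibition reaching at least a set limit at 20 µM in the primary screen, cut at about 59% in these data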;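 further: 0% = DMSO wells with substrate and 100% = DMSO wells lacking glucose-6-phosphate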
PfM18AAP inh: PfM18AAP enzyme inhibition; recombinant PfM18AAP, H-Glu-NHMec fluorogenic cleavage; AID 1822; 1.2% of 290,000 active; inhibition, % at 7.35 µM;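 active means inhibition above the campaign mean inhibition over all tested compounds plus 3 SD, cut at about 28% in these data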;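 further: 0% = plate median of test compound wells and 100% = 2 mM ZnCl2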
A3G deaminase: APOBEC3G (human) deaminase inhibition. recombinant A3G, ssDNA deamination FAM/TAMRA fluorescence. inhibition, % at 20 µM. 0.28% of 330,000 active;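 active means inhibition of at least 40% at 20 µM, with no more than 30% in the related APOBEC3A deaminase screen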;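 further: plate controls were DMSO wells with A3G for no effect and wells lacking A3G enzyme for full effect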
Target sequence (Q9HC16 whole entry, looked up): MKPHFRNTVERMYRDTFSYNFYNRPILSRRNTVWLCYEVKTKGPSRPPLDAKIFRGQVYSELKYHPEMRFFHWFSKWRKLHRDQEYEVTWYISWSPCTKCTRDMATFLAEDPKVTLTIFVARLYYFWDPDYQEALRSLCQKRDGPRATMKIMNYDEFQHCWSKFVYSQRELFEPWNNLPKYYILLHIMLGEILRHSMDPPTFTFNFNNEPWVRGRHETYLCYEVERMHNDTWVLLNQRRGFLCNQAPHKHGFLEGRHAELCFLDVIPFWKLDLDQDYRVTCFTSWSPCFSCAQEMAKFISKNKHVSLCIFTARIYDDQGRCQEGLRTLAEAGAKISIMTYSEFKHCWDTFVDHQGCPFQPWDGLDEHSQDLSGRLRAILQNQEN
CR mimetic SO: caloric restriction mimetics inhibiting age-related superoxide in yeast. S. cerevisiae aged cells, superoxide DHE fluorescence; stronger effect = lower value. superoxide response (% of plate mean), % at 10 µM. 0.18% of 330,000 active;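 active means superoxide response under a set limit, about three screen SD below normal, cut at about 65% in these data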;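 further: yeast aged for seven days with compound at 30 °C before DHE staining; 100% = average MFI of all compound-treated wells on the plate with controls excluded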
APOBEC3A inh: blocks human APOBEC3A ssDNA deamination | P31941 | recombinant A3A, FAM/TAMRA ssDNA deamination fluorescence | inhibition, % at 20 µM | 0.41% of 330,000 active | AID 493011;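 active means at least 40% inhibition at 20 µM here, with at most 30% in a related deaminase screen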;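 further: plate controls were A3A with DMSO for no effect and wells lacking A3A enzyme for full effect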
Target sequence (P31941 whole entry, looked up): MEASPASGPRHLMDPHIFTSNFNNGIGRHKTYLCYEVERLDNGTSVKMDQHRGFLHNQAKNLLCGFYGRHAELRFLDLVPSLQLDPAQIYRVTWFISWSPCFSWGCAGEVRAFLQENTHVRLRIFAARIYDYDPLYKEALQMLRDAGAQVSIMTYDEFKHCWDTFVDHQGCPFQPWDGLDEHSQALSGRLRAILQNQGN
Superoxide pick: yeast aging superoxide inhibition, cherry pick confirmation; shares compounds with CR mimetic SO; S. cerevisiae aging, superoxide DHE fluorescence; stronger effect = lower value; superoxide response (% of plate), % at 10 µM; 1% of 850 active; AID 434994;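 active means superoxide signal below 65% of the plate average of sample wells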;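 further: cells aged with compound for 7 days at 30 degrees C before staining; 100% equals mean DHE fluorescence of all compound wells on the plate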
DHE counter: compound alters DHE oxidation or fluorescence in yeast. shares compounds with CR mimetic SO. S. cerevisiae BY4741, flow cytometry; stronger effect = lower value. fluorescence response, % at 10 µM. 850 tested, under 10 active;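 active means fluorescence response below 15%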;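 further: percent of the mean fluorescence averaged over all compound wells on the plate; lower means stronger quenching of DHE signal or ROS scavenging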
Numbers without * were called inactive; . = not tested or not shown.

SMILES	PfG6PD inh	PfM18AAP inh	A3G deaminase	CR mimetic SO	APOBEC3A inh	Superoxide pick	DHE counter
CCN1CCc2nc(N)sc2C1	62*	44*	-7	65*	-4	112	109
CCOC(=O)NC1c2ccccc2Oc2ccccc21	15	-12	-1	87	3	.	.
O=C(O)CN(c1ccccc1F)S(=O)(=O)c1ccccc1	2	-4	-7	95	1	94	94
CC1CCc2sc3ncnc(N4CCN(C)CC4)c3c2C1 (stereo unspecified)	-4	1	-7	.	-4	.	.
COc1ccc(C(=O)NNC(=O)c2ccc(F)c(S(=O)(=O)N3CCOCC3)c2)cc1	-17	.	-3	104	-3	.	.
Nc1c(NCc2ccccc2)c(=O)c1=O	-4	-1	-8	63*	-4	96	91
Cc1c(C(=O)Nc2ccccc2)cnn1-c1ccccc1	23	.	0	87	0	.	.
O=C(/C=C/c1ccc(OC2CSC2)cc1)c1ccc(Cl)cc1	9	-14	-5	63*	6	99	86
Cc1cnc(C(=O)OCC(=O)NCc2ccc(Cl)cc2)cn1	9	.	-2	95	8	.	.
O=C(CN1CCCCC1)NNc1nc(-c2ccccc2)c2cc(Br)ccc2n1	-2	1	0	106	2	.	.
O=C(O)c1c(N2CCCCC2)ccc([N+](=O)[O-])c1N1CCCCC1	4	-3	1	53*	2	102	109
C=CCOc1c(CNc2ccc3[nH]c(=O)[nH]c3c2)cccc1OC	21	-112	-5	96	-5	.	.
COc1ccc(NC(=O)CSc2ccc(-c3ccccn3)nn2)cc1OC	31	3	-3	120	-3	.	.
CC(=O)n1c2ccccc2c2ccccc21	16	1	-3	103	-3	95	92
COc1nc2ccccc2nc1CCC(=O)O	4	3	-7	93	5	.	.
CC(=O)c1ccc(NS(=O)(=O)c2ccccc2)cc1	-11	-3	-8	104	-2	94	86
Cc1ccc(S(=O)(=O)Nc2c(C)cc(C)nc2Cl)cc1	13	-11	-7	50*	-2	101	107
Cc1ccc(-n2c(C)cc(C)c(C#N)c2=O)cc1C	3	6	-7	62*	-7	100	103
C=C(C)c1cccc(C(C)(C)NC(=O)Nc2ccc(C(C)=O)cc2)c1	4	6	-3	101	-1	.	.
CC(C)Nc1ncnc2c1cnn2-c1ccc(Cl)cc1	42	-5	-8	98	-1	90	91
O=C(NCCc1ccccn1)c1cc(-c2ccccc2Cl)nc2ccccc12	26	1	-1	101	-1	.	.
O=c1oc(-c2ccccc2)cc(Cl)c1Cl	2	14	2	84	0	.	.
CCOC(=O)C1(NC(=O)C2(N3C(=O)c4ccccc4C3=O)CCCC2)CCCC1	-2	.	.	.	.	.	.
COCC(=O)Nc1ccc(S(=O)(=O)N2CCCC2)cc1	-6	-3	-3	88	-3	99	100
Cc1nc(Nc2ccc(S(=O)(=O)N3CCCCC3C)cc2)c2nnn(Cc3ccccc3)c2n1 (stereo unspecified)	19	5	-5	59*	-6	106	109
SMILES	PfG6PD inh	PfM18AAP inh	A3G deaminase	CR mimetic SO	APOBEC3A inh	Superoxide pick	DHE counter
CC(C)c1ccc(O)c(N)c1	34	17	1	96	-3	.	.
CCCCNC(=S)N(C)/N=C/c1ccc(OCc2ccc(C(=O)OC)cc2)c(OC)c1	15	-4	2	111	-1	.	.
CCOC(=O)c1ccc(S(=O)(=O)NNS(=O)(=O)c2ccc(C)cc2)cc1	0	5	-4	90	-4	.	.
O=C(COC(=O)c1ccc(S(=O)(=O)C(F)F)cc1)Nc1ccccc1C(=O)NC1CC1	-4	.	-8	111	-1	.	.
COC(=O)c1cn(C(=O)c2cc(OC)cc(OC)c2)c2ccccc12	8	-1	-7	99	0	.	.
O=C1/C(=N\S(=O)(=O)c2cccs2)C([n+]2ccc(CCCc3ccccc3)cc2)=C([O-])c2ccccc21	12	1	-4	135	2	.	.
COc1ccc(C)cc1-n1nnnc1SCc1cn2ccsc2n1	-18	-3	-1	62*	-1	118	110
CCC(C)c1ccc(C(C)NC(=S)NC2CCCCC2)cc1 (stereo unspecified)	-17	-1	-6	50*	-4	84	90
C/C(=N\NC(=O)c1nnn(-c2nonc2N)c1CSc1ccc(C)cc1)c1cccs1	-5	.	.	.	.	.	.
CCCCNC(=O)/C(C#N)=c1\s/c(=C\c2ccccc2OC(F)F)c(=O)n1CCCOC	-16	2	-10	65*	-7	118	104
CC(=O)c1c(-c2ccccc2)c2cc([N+](=O)[O-])ccc2[nH]c1=O	-6	1	4	59*	1	111	106
Nc1c(C(=O)Nc2ccc(Br)cc2)sc2nc(N3CCOCC3)c3c(c12)CCCC3	12	.	.	.	.	.	.
CC(=O)COc1nc2c(c(-c3ccco3)c1C#N)CCc1ccccc1-2	9	1	1	65*	4	95	105
O=C(COc1ccc([N+](=O)[O-])cc1Cl)NCCN1C(=O)CSC1=O	-5	.	-6	104	-1	.	.
N#C/C(=N\Nc1ccccc1Cl)C(=O)c1ccccc1	1	3	-1	105	-2	.	.
CCOC(=O)c1sc(N)c(C(=O)OCC)c1C	13	-6	-7	94	-3	.	.
CCc1ccc(Cc2cnc(NC(=O)C3=NCCN3)s2)cc1	13	6	-8	101	3	.	.
Cn1c(=O)c2c(nc(CN3CCOCC3)n2CCN2CCOCC2)n(C)c1=O	-5	-2	-3	60*	3	94	92
COc1ccc(S(=O)(=O)N2CCCCC2)cc1C(=O)N1CCCC1	-8	-6	-9	108	-1	.	.
N#CC1=C(N)Oc2cc(N)ccc2C1c1cccnc1 (stereo unspecified)	-9	10	-2	112	0	.	.
O=c1c(OC2OC(CO)C(O)C(O)C2OC2OC(CO)C(O)C(O)C2OC2OC(CO)C(O)C(O)C2O)c(-c2ccc(O)c(O)c2)oc2cc(O)cc(O)c12 (stereo unspecified)	-9	.	-1	103	2	.	.
CCN(CC)C(=O)CSc1nnc(-c2ccccc2)o1	-5	-6	-3	98	-3	96	96
CCCN1CCc2c(sc3nc(SC)n(-c4ccccc4)c(=O)c23)C1	5	-6	-2	107	1	.	.
CC1(C)CC(=O)C=C(NNC(=O)OC(C)(C)C)C1	2	-2	-4	88	-2	.	.
